Source: the supplement of paper PMC8728848
The sample as a whole holds a higher share of the strongest signals than the screen did.

Assays:
Assay in all cases: glycan array binding signal (z-score within array); higher = stronger binding
Details in all cases: glycan notation: IUPAC condensed, linker removed
Fuc(a1-2)Gal(b1-4)Glc6S = target: Fuc(a1-2)Gal(b1-4)Glc6S
In short: (§1)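 Columns mapping to the same glycan were averaged after glycan names were converted to IUPAC-condensed notation. The data come from 3228 arrays in the Consortium for Functional Glycomics database, limited to those with an available protein sequence. Binding is reported as a within-array Z-score averaged across arrays of one protein sequence and across linkers.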

[1] = target: Fuc(a1-2)Gal3S(b1-4)GlcNAc
In short: as §1

[2] = target: Fuc(a1-2)Gal6S(b1-4)Glc6S
In short: as §1

[3] = target: Fuc(a1-2)[Gal(a1-3)]Gal(b1-4)GlcNAc(b1-3)[Fuc(a1-2)[Gal(a1-3)]Gal(b1-4)GlcNAc(b1-6)]GalNAc
In short: as §1

[4] = target: Fuc(a1-3)[Gal(b1-4)]GlcNAc(b1-3)Gal(b1-4)[Fuc(a1-3)]GlcNAc(b1-3)Gal(b1-4)[Fuc(a1-3)]GlcNAc
In short: as §1

[5] = target: Fuc(a1-3)[Gal3S(b1-4)]GlcNAc6S
In short: as §1

Fuc(a1-4)GlcNAc = target: Fuc(a1-4)GlcNAc
In short: as §1

Gal(a1-3)Gal(b1-3)GlcNAc = target: Gal(a1-3)Gal(b1-3)GlcNAc
In short: as §1

[6] = target: Gal(a1-3)Gal(b1-3)[Fuc(a1-4)]GlcNAc(b1-2)Man(a1-3)[Gal(a1-3)Gal(b1-3)[Fuc(a1-4)]GlcNAc(b1-2)Man(a1-6)]Man(b1-4)GlcNAc(b1-4)GlcNAc
In short: as §1

[7] = target: Gal(a1-3)Gal(b1-4)[Fuc(a1-3)]GlcNAc(b1-2)Man(a1-3)[Gal(a1-3)Gal(b1-4)[Fuc(a1-3)]GlcNAc(b1-2)Man(a1-6)]Man(b1-4)GlcNAc(b1-4)GlcNAc
In short: as §1

[8] = target: Gal(a1-3)[Gal(a1-4)]Gal(b1-4)GlcNAc
In short: as §1

[9] = target: Gal(b1-3)GalNAc(b1-3)Gal(a1-4)Gal(b1-4)Glc
In short: as §1

[10] = target: Gal(b1-3)GlcNAc(b1-3)Gal(b1-3)GlcNAc
In short: as §1

[11] = target: Gal(b1-3)GlcNAc(b1-3)Gal(b1-4)GlcNAc(b1-2)Man(a1-3)[Gal(b1-3)GlcNAc(b1-3)Gal(b1-4)GlcNAc(b1-2)Man(a1-6)]Man(b1-4)GlcNAc(b1-4)GlcNAc
In short: as §1

[12] = target: Gal(b1-3)GlcNAc(b1-3)Gal(b1-4)GlcNAc(b1-6)[Gal(b1-3)GlcNAc(b1-3)]Gal(b1-4)Glc
In short: as §1

[13] = target: Gal(b1-3)GlcNAc(b1-6)[Gal(b1-3)]GalNAc
In short: as §1

[14] = target: Gal(b1-3)[Fuc(a1-4)]GlcNAc(b1-2)Man(a1-3)[Gal(b1-3)[Fuc(a1-4)]GlcNAc(b1-2)Man(a1-6)]Man(b1-4)GlcNAc(b1-4)[Fuc(a1-6)]GlcNAc
In short: as §1

[15] = target: Gal(b1-4)GlcNAc(b1-2)Man(a1-6)[Man(a1-3)]Man(b1-4)GlcNAc(b1-4)GlcNAc
In short: as §1

[16] = target: Gal(b1-4)GlcNAc(b1-3)Gal(b1-4)GlcNAc(b1-2)Man(a1-3)[Gal(b1-4)GlcNAc(b1-3)Gal(b1-4)GlcNAc(b1-2)Man(a1-6)]Man(b1-4)GlcNAc(b1-4)GlcNAc
In short: as §1

[17] = target: Gal(b1-4)GlcNAc(b1-3)Gal(b1-4)GlcNAc(b1-2)[Gal(b1-4)GlcNAc(b1-3)Gal(b1-4)GlcNAc(b1-6)]Man(a1-6)[Gal(b1-4)GlcNAc(b1-3)Gal(b1-4)GlcNAc(b1-2)Man(a1-3)]Man(b1-4)GlcNAc(b1-4)[Fuc(a1-6)]GlcNAc
In short: as §1

[18] = target: Gal(b1-4)GlcNAc(b1-3)Gal(b1-4)[Fuc(a1-3)]GlcNAc(b1-3)Gal(b1-4)[Fuc(a1-3)]GlcNAc
In short: as §1

[19] = target: Gal(b1-4)GlcNAc(b1-3)[GlcNAc(b1-6)]Gal(b1-4)GlcNAc
In short: as §1

[20] = target: Gal(b1-4)GlcNAc(b1-6)Gal(b1-4)GlcNAc
In short: as §1

[21] = target: Gal(b1-4)GlcNAc(b1-6)[Gal(b1-3)]GalNAc
In short: as §1

Gal3S(b1-3)GlcNAc = target: Gal3S(b1-3)GlcNAc
In short: as §1

[22] = target: Gal3S(b1-4)[Fuc(a1-3)]Glc6S
In short: as §1

GalNAc(a1-3)Gal = target: GalNAc(a1-3)Gal
In short: as §1

GalNAc(b1-3)GlcNAc = target: GalNAc(b1-3)GlcNAc
In short: as §1

GalNAc(b1-4)GlcNAc = target: GalNAc(b1-4)GlcNAc
In short: as §1

GalNAc6S(b1-4)GlcNAc = target: GalNAc6S(b1-4)GlcNAc
In short: as §1

[23] = target: Fuc(a1-2)[GalNAc(a1-3)]Gal(b1-4)Glc
In short: as §1

[24] = target: Gal(b1-3)Gal(b1-4)GlcNAc(b1-2)Man(a1-3)[Gal(b1-3)Gal(b1-4)GlcNAc(b1-2)Man(a1-6)]Man(b1-4)GlcNAc(b1-4)GlcNAc
In short: as §1

[25] = target: Gal(b1-3)GlcNAc(b1-2)Man(a1-3)[Gal(b1-3)GlcNAc(b1-2)Man(a1-6)]Man(b1-4)GlcNAc(b1-4)GlcNAc
In short: as §1

[26] = target: Gal(b1-3)[Fuc(a1-4)]GlcNAc
In short: as §1

Gal(b1-4)GlcNAc = target: Gal(b1-4)GlcNAc
In short: as §1

[27] = target: Gal(b1-4)GlcNAc(b1-3)Gal(b1-3)GlcNAc
In short: as §1

Gal3S4S(b1-4)GlcNAc = target: Gal3S4S(b1-4)GlcNAc
In short: as §1

GalNAc(a1-3)GalNAc = target: GalNAc(a1-3)GalNAc
In short: as §1

[28] = target: GalNAc(b1-3)Gal(a1-4)Gal(b1-4)GlcNAc
In short: as §1

[29] = target: GlcNAc(a1-4)Gal(b1-4)GlcNAc(b1-3)Gal(b1-4)[Fuc(a1-3)]GlcNAc(b1-3)Gal(b1-4)[Fuc(a1-3)]GlcNAc
In short: as §1

[30] = target: GlcNAc(b1-4)GlcNAc(b1-4)GlcNAc(b1-4)GlcNAc(b1-4)GlcNAc
In short: as §1

[31] = target: GlcNAc(b1-4)GlcNAc(b1-4)GlcNAc(b1-4)GlcNAc(b1-4)GlcNAc(b1-4)GlcNAc
In short: as §1

[32] = target: GlcNAc6S(b1-3)Gal(b1-4)GlcNAc
In short: as §1

[33] = target: Kdn(a2-3)Gal(b1-4)[Fuc(a1-3)]GlcNAc
In short: as §1

[34] = target: Man(a1-2)Man(a1-2)Man(a1-6)[Man(a1-3)]Man
In short: as §1

[35] = target: Man(a1-2)Man(a1-3)[Man(a1-2)Man(a1-6)]Man(a1-6)[Man(a1-2)Man(a1-2)Man(a1-3)]Man
In short: as §1

[36] = target: Man(a1-2)Man(a1-3)[Man(a1-2)Man(a1-6)]Man(a1-6)[Man(a1-3)[Man(a1-6)]Man(a1-6)]Man(b1-4)GlcNAc(b1-4)GlcNAc
In short: as §1

[37] = target: Man(a1-2)Man(a1-3)[Man(a1-6)]Man(a1-6)[Man(a1-2)Man(a1-3)]Man(b1-4)GlcNAc(b1-4)GlcNAc
In short: as §1

[38] = target: Man(a1-2)Man(a1-6)[Man(a1-3)]Man(a1-6)[Man(a1-2)Man(a1-2)Man(a1-3)]Man(b1-4)GlcNAc(b1-4)GlcNAc
In short: as §1

Man(a1-3)[Man(a1-6)]Man = target: Man(a1-3)[Man(a1-6)]Man
In short: as §1

[39] = target: Man(a1-3)[Man(a1-6)]Man(a1-6)[Man(a1-2)Man(a1-3)]Man(b1-4)GlcNAc(b1-4)GlcNAc
In short: as §1

[40] = target: Man(a1-3)[Man(a1-6)]Man(a1-6)[Man(a1-3)]Man(b1-4)GlcNAc(b1-4)GlcNAc
In short: as §1

[41] = target: Man(a1-3)[Man(a1-6)]Man(b1-4)GlcNAc(b1-4)GlcNAc
In short: as §1

[42] = target: Neu5Ac(a2-3)Gal(b1-4)GlcNAc6S
In short: as §1

[43] = target: Neu5Ac(a2-3)Gal(b1-4)[Fuc(a1-3)]GlcNAc
In short: as §1

[44] = target: Neu5Ac(a2-6)Gal(b1-4)GlcNAc
In short: as §1

[45] = target: Neu5Ac(a2-6)Gal(b1-4)GlcNAc(b1-2)Man(a1-3)Man(b1-4)GlcNAc(b1-4)GlcNAc
In short: as §1

[46] = target: Neu5Ac(a2-6)Gal(b1-4)GlcNAc(b1-3)Gal(b1-4)GlcNAc
In short: as §1

B1: Thrombomodulin (Mus musculus) (protein)
chain: ALAKLQPTGSQCVEHECFALFQGPATFLDASQACQRLQGHLMTVRSSVAADVISLLLSQSSMDLGPWIGLQLPQGCDDPVHLGPLRGFQWVTGDNHTSYSRWARPNDQTAPLCGPLCVTVSTATEAAPGEPAWEEKPCETETQGFLCEFYFTASC
glycan array binding signal (z-score) (Fuc(a1-2)Gal(b1-4)Glc6S): 0.107 | glycan array binding signal (z-score) [1]: -0.236 | glycan array binding signal (z-score) [2]: -0.056 | glycan array binding signal (z-score) [3]: 5.4 | glycan array binding signal (z-score) [4]: -0.183 | glycan array binding signal (z-score) [5]: -0.172 | glycan array binding signal (z-score) (Fuc(a1-4)GlcNAc): 3.52 | glycan array binding signal (z-score) (Gal(a1-3)Gal(b1-3)GlcNAc): 4.59 | glycan array binding signal (z-score) [6]: 0.179 | glycan array binding signal (z-score) [7]: 0.955 | glycan array binding signal (z-score) [8]: 0.213 | glycan array binding signal (z-score) [9]: -0.277 | glycan array binding signal (z-score) [10]: 0.083 | glycan array binding signal (z-score) [11]: -0.022 | glycan array binding signal (z-score) [12]: 0.148 | glycan array binding signal (z-score) [13]: -0.267 | glycan array binding signal (z-score) [14]: 0.595 | glycan array binding signal (z-score) [15]: 0.088 | glycan array binding signal (z-score) [16]: 1.25 | glycan array binding signal (z-score) [17]: 0.053 | glycan array binding signal (z-score) [18]: 0.126 | glycan array binding signal (z-score) [19]: -0.029 | glycan array binding signal (z-score) [20]: -0.219 | glycan array binding signal (z-score) [21]: -0.326 | glycan array binding signal (z-score) (Gal3S(b1-3)GlcNAc): -0.007 | glycan array binding signal (z-score) [22]: 0.12 | glycan array binding signal (z-score) (GalNAc(a1-3)Gal): 0.15 | glycan array binding signal (z-score) (GalNAc(b1-3)GlcNAc): -0.37 | glycan array binding signal (z-score) (GalNAc(b1-4)GlcNAc): 0.33 | glycan array binding signal (z-score) (GalNAc6S(b1-4)GlcNAc): -0.071

B2: MVL (Microcystis viridis), Q9RHG4 (protein)
chain: MASYKVNIPAGPLWSNAEAQQVGPKIAAAHQGNFTGQWTTVVESAMSVVEVELQVENTGIHEFKTDVLAGPLWSNDEAQKLGPQIAASYGAEFTGQWRTIVEGVMSVIQIKYTF
glycan array binding signal (z-score) (Fuc(a1-2)Gal(b1-4)Glc6S): -0.234 | glycan array binding signal (z-score) [23]: -0.201 | glycan array binding signal (z-score) [24]: 1.85 | glycan array binding signal (z-score) [25]: 1.51 | glycan array binding signal (z-score) [26]: -0.232 | glycan array binding signal (z-score) (Gal(b1-4)GlcNAc): -0.227 | glycan array binding signal (z-score) [27]: -0.23 | glycan array binding signal (z-score) (Gal3S(b1-3)GlcNAc): -0.239 | glycan array binding signal (z-score) (Gal3S4S(b1-4)GlcNAc): -0.243 | glycan array binding signal (z-score) (GalNAc(a1-3)Gal): -0.231 | glycan array binding signal (z-score) (GalNAc(a1-3)GalNAc): -0.243 | glycan array binding signal (z-score) [28]: -0.243 | glycan array binding signal (z-score) [29]: 0.006 | glycan array binding signal (z-score) [30]: 0.051 | glycan array binding signal (z-score) [31]: -0.006 | glycan array binding signal (z-score) [32]: -0.119 | glycan array binding signal (z-score) [33]: -0.121 | glycan array binding signal (z-score) [34]: -0.183 | glycan array binding signal (z-score) [35]: 7.38 | glycan array binding signal (z-score) [36]: 5.26 | glycan array binding signal (z-score) [37]: 2.01 | glycan array binding signal (z-score) [38]: 6.83 | glycan array binding signal (z-score) (Man(a1-3)[Man(a1-6)]Man): -0.232 | glycan array binding signal (z-score) [39]: 2.68 | glycan array binding signal (z-score) [40]: 2.72 | glycan array binding signal (z-score) [41]: 1.59 | glycan array binding signal (z-score) [42]: -0.238 | glycan array binding signal (z-score) [43]: -0.23 | glycan array binding signal (z-score) [44]: -0.241 | glycan array binding signal (z-score) [45]: 0.179 | glycan array binding signal (z-score) [46]: -0.236
